Out of some 1,200 compounds screened, about 290 (24%) were called active. Not shown: some 9% with an inconclusive outcome. How the calls were made is not given here. Only a sample is shown. Entries with a potency or affinity are not part of this list.

Drawing on PubChem BioAssay AID504882 (Broad Institute, 2011), this text covers outcome for 70 compounds.

The nature of this experiment: LCL viability reduction – cell-based, plate reader, cherry-picks, set 2, cytotoxicity control, dose response (AID 504882). The settings on record: EBV lymphoblastoid cells (LCL) viability; series mostly up to 19.5 µM.
Turning to `COc1ccc([C@H]2N[C@]3(CCCN(Cc4ccco4)C3=O)[C@H]3C(=O)N(Cc4ccccc4)C(=O)[C@@H]23)cc1`, the outcome was inactive.

Consider `Cc1nn(-c2ccccc2)c(Cl)c1C(=O)N1CCN(c2ncnc3c2cnn3-c2ccccc2)CC1`, for which the result was inactive.

Consider `COc1ccc(/C=C2\N=C(C)OC2=O)cc1[N+](=O)[O-]`, for which the compound was called inactive.

Take `Cc1ccc(N2C(=O)c3ccccc3C2Nc2cccnc2)nc1` (stereo not given): the compound was classed as inactive.

Consider `C=CCN=C1NN=C(c2cc(C)n(CCOC)c2C)CS1`, for which the call was inactive.

With `COc1ccc(-c2nc(CN3CCC(C(=O)N4CCOCC4)CC3)c(C)o2)cc1C`, the compound was called inactive.

In the case of `Cc1cc2ccccc2n1CCNC(=O)COc1ccc2ccccc2c1`, the compound was classed as inactive.

Consider `Cc1ccccc1C(=O)c1c[nH]c(C(=O)NCc2ccco2)c1`, for which the compound was classed as inactive.

`O=C1c2ccccc2C(O)N1Cc1ccccc1` (stereo not given): the compound was called inactive.

As to `Nc1ncnc2c1c(-c1ccc(Oc3ccccc3)cc1)cn2C1CCCC1`, the compound was called inactive.

Take `CN1CCN(C(=O)C2=C[C@@H](C(C)(C)C)C[C@@H](OCc3ccc(CO)cc3)O2)CC1`: the outcome was inactive.

As to `COc1ccc(C(CNC(=O)Nc2ccccc2)N2CCN(C)CC2)cc1` (stereo not given), the compound was called inactive.

Consider `CC1CN(c2cc(=O)n(-c3ccccc3)c(=O)[nH]2)CC(C)O1` (stereo not given), for which the result was inactive.

Take `N#CCCn1cc(C(=O)Nc2ccccn2)c(-c2ccccc2)n1`: the compound was called inactive.

In the case of `O=C(Nc1ccccn1)NC1CCCCC1`, the compound was classed as inactive.

On to `Cc1ccc(NC(=O)C(=O)Nc2ccccn2)cc1`, for which the result was inactive.

In the case of `COc1ccc(OCC(=O)Nc2nccs2)cc1`, the result was inactive.

`O=[N+]([O-])c1ccc(N2CCN(Cc3cccc([N+](=O)[O-])c3)CC2)cc1`: the result was inactive.

Turning to `Cc1ccc(C2=C/C(=C\c3cccnc3)C(=O)O2)cc1`, the call was inactive.

Regarding `CCOc1ccc(N(C(C)C(=O)N2CCCCCC2)S(C)(=O)=O)cc1` (stereo not given), the compound was called inactive.

In the case of `Cn1ncc(Cl)c1C(=O)NC1CCCC1`, the compound was classed as inactive.

On to `CN(C)c1cccc(C(=O)N/N=C/c2ccccc2F)c1`, for which the outcome was inactive.

On to `CCN(CC)c1ccc(NC(=O)c2cccc(F)c2)c(C)c1`, for which the compound was classed as inactive.

For `COCCn1c(SCC(=O)N2CCc3ccccc32)nc2c(c1=O)SC(C)C2` (stereo not given), the result was inactive.

For `Cc1cc(C)n(C2CCCCC2OC(=O)c2ccccc2F)n1` (stereo not given), the result was inactive.

As to `O=C(c1ccc(Cl)cc1)N1CCN(CCOc2ccccc2)CC1`, the compound was classed as inactive.

As to `CNC(=S)N1N=C(c2cccs2)CC1c1ccc(F)cc1` (stereo not given), the result was inactive.

On to `O=C1OCCC1Sc1nnc(-c2ccc(Cl)cc2Cl)o1` (stereo not given), for which the outcome was inactive.

For the compound `CCCC(=O)C1=C(O)C(C(=O)OC)C(C)(C)CC1=Nc1ccncc1` (stereo not given), the compound was classed as inactive.

In the case of `Cc1cc(C(=O)COC(=O)c2ccc[nH]c2=O)c(C)n1-c1ccccc1`, the result was inactive.

In the case of `COc1ccc(S(=O)(=O)N2CCOCC2)cc1NC(=O)COC(=O)CCS(=O)(=O)c1ccc(C)cc1`, the compound was called inactive.

As to `O=C(O)CCc1nc(-c2ccc(Cl)cc2)no1`, the call was inactive.

Consider `NC(=O)c1sc2nc3c(c(-c4cccs4)c2c1N)CCCCC3`, for which the call was inactive.

On to `O=C1CC(c2cccs2)Cc2nc(NC(=O)C3CC3)ncc21` (stereo not given), for which the compound was called inactive.

For the compound `O=C(Nc1ccc(Br)cc1)C1CC(O)CN1C(=O)OCc1ccccc1` (stereo not given), the result was inactive.

Regarding `CC(CN1CCCCC1)OC(=O)c1ccc2c(c1)OCO2` (stereo not given), the outcome was inactive.

As for `COC(=O)C1=C(C(=O)c2ccccc2)C(c2ccccc2)n2nnnc2N1` (stereo not given), the compound was called inactive.

Turning to `Cc1ccc(NC(=O)/C=N/OCC(=O)NCc2ccccc2Cl)cc1`, the call was inactive.

On to `Cc1cc(N)nc(=O)n1C1CC(O)C(CO)O1` (stereo not given), for which the result was inactive.

As for `CCOC(=O)/C=C(\C)Sc1cc(=O)oc2ccccc12`, the compound was called inactive.

On to `CCCNC(=O)N1CCN(S(=O)(=O)c2ccc(C)c(C)c2)CC1`, for which the compound was called inactive.

As for `COc1ccc(S(=O)(=O)N2CCCCCC2)cc1C(=O)OCc1cccc(OC)c1OC`, the compound was classed as inactive.

Take `Cc1ccc(-n2nc(C(=O)NCc3ccc(C)o3)c3c4ccccc4n(C)c3c2=O)cc1`: the outcome was inactive.

`COc1ccc(OC)c(CCNC(=O)CCn2nc(C)c3c(C)n(-c4ccccc4)nc3c2=O)c1`: the call was inactive.

With `Cn1cc(CC(=O)NCCCN2CCCC2)c2ccccc21`, the outcome was inactive.

Regarding `CCOC(=O)N1CCC(NC(=O)C2CCCN(Cc3nc(-c4cccc(Cl)c4)oc3C)C2)CC1` (stereo not given), the outcome was inactive.

Consider `NC(=O)OCC(COC(N)=O)c1ccccc1`, for which the outcome was inactive.

Consider `O=C(CN1C(=O)c2ccccc2S1(=O)=O)c1ccccc1`, for which the outcome was inactive.

On to `COc1ccc(-n2cnc3c(cnn3CCC#N)c2=N)cc1`, for which the outcome was inactive.

With `O=C(NC1CCCCC1)N1CCN(c2ccc([N+](=O)[O-])cc2)CC1`, the compound was called inactive.

In the case of `COc1ccc(CCNC(=O)c2nnn(-c3ccc4c(c3)OCCO4)c2N)cc1OC`, the result was inactive.

For the compound `Cc1ccccc1-n1nc(C)c2cc(C(=O)NC3CC3)sc21`, the compound was classed as inactive.

For the compound `CC1CCN(CCOc2ccc(C(=O)c3ccccc3)cc2)CC1`, the compound was classed as inactive.

In the case of `O=C(Cn1ccc(C(F)(F)F)n1)Nc1cccc(S(=O)(=O)N2CCCCC2)c1`, the compound was called inactive.

On to `O=C1C2CCCN2c2ccc(S(=O)(=O)N3CCOCC3)cc2N1Cc1ccccc1F` (stereo not given), for which the result was inactive.

As to `Cn1c(CC(=O)Nc2ccc(F)cc2)nnc1SCC(=O)Nc1nncs1`, the outcome was inactive.

`Cc1ccccc1N(C(=O)c1snc(C(N)=O)c1N)C(C(=O)NC1CCCCC1)c1ccc(O)cc1` (stereo not given): the compound was called inactive.

On to `N#CCN(N=Nc1ccccc1)c1ccccc1`, for which the result was inactive.

`Cc1cc(/C=C2\Cc3ccccc3C2=O)c(C)n1-c1ccccc1`: the result was inactive.

For `COC(=O)c1ccc(/C=C(/NC(=O)c2ccccc2)C(=O)N2CCOCC2)cc1`, the call was inactive.

`Cc1ccc(CCNC(=O)CCc2nc3ccccc3[nH]2)cc1`: the compound was classed as inactive.

In the case of `CC(=O)Nc1ccc(OCC(O)CNC(C)C)cc1` (stereo not given), the call was inactive.

For the compound `CC1=C(C)C(OCCCl)N(c2cc(O)c(Cl)cc2F)C1=O` (stereo not given), the call was inactive.

Consider `O=C(O)c1cccc(NC(=O)c2cn(-c3ccccc3)nc2-c2ccc(F)cc2)c1`, for which the compound was classed as inactive.

With `C/C(=N/NC(=O)c1cc(C2CC2)[nH]n1)c1cccs1`, the compound was called inactive.

Regarding `N/C(=N\OC(=O)c1cccc(Br)c1)c1ccccn1`, the outcome was inactive.

Consider `Cc1cc(C(=O)CSc2nnc(-c3cccs3)o2)c(C)n1-c1ccccc1`, for which the compound was called inactive.

As to `CN(Cc1ccc(F)cc1)C(=O)CN1CCN(S(=O)(=O)c2ccc3c(c2)OCCCO3)CC1`, the compound was called inactive.

With `COc1cc(N(C)C)c([N+](=O)[O-])cc1C(=O)N1CCN(Cc2ccccc2)CC1`, the compound was classed as inactive.

Consider `COc1ccc(CCNC(=O)CSc2ccsc2[N+](=O)[O-])cc1OC`, for which the outcome was inactive.
